Molecules are shown by their SMILES. Inconclusive results are not listed. Entries that show only a call come without a potency. Calls of active or inactive are those of the source. The call rests on the fitted dose curve; in most records, active means well fitted curve in the direction sought with a large enough effect; inconclusive means small, poorly fitted or top-dose-only effect, or another doubt; inactive means no such curve, though single readings can be large; an effect the other way counts as inactive or inconclusive.

The text below walks through data of PubChem BioAssay (NCATS).

The nature of one assay: P-glycoprotein substrates identified in KB-3-1 adenocarcinoma cell line, qHTS therapeutic library screen (AID 1346986). Further: nearly all actives have a fitted effect of over 60% in size. To be noted: KB-3-1 parental cells viability, CellTiter-Glo, 72 h; series mostly up to 44.5 µM. In outline: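 Viability read by CellTiter-Glo after 72 h compound exposure in dose-response of KB-3-1 and KB-8-5-11 (P-gp-high) cells. Hits needed AC50 < 10 uM, >50% maximum response and curve class -1.1 to -2.4. Cherry-picks retested ± tariquidar, including pcDNA/MDR-19 HEK-293 pair.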
As for `CC1CC(C(O)C(C)(C)O)OC2CC3(C)C4(C)CCC5C(C)(C)C(=O)CCC5(C)C4CCC3(O)C12O` (configuration not stated), the Potency entry was “inactive”.
Turning to `CC(C)(C)NC(=O)[C@@H](c1cccnc1)N(C(=O)c1ccco1)c1ccc(C(C)(C)C)cc1`, the Potency entry was “inactive”.
Regarding `C=C[C@H]1[C@H](O[C@@H]2O[C@H](CO)[C@@H](O)[C@H](O)[C@H]2O)OC=C(C(=O)OC)[C@H]1CCOC(=O)c1cc(O)c(O)c(O)c1`, the Potency result was “inactive”.

A short description of a further assay: P-glycoprotein substrates identified in KB-8-5-11 adenocarcinoma cell line, qHTS therapeutic library screen (AID 1346987). Further: nearly all actives have a fitted effect of over 65% in size. Further: potency means the concentration at half of the fitted maximal effect. As to conditions: KB-8-5-11 (P-gp overexpressing) viability, CellTiter-Glo, 72 h; series mostly up to 44.5 µM. In outline:
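Luminescence from CellTiter-Glo, read 5 min after addition, quantified survival of KB-8-5-11 (P-gp-overexpressing) cells exposed to compounds for 72 h. AC50 was derived from concentration-response curves.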
Regarding `COc1cc(C(=O)NC2CCN(C)CC2)c(F)cc1Nc1ncc2c(n1)N(C1CCCC1)CC(F)(F)C(=O)N2C`, the Potency was 51.7 nM (active).
`Cc1cc(C(=O)N2Cc3cnn(C)c3Nc3ccccc32)ccc1CNC(=O)N1CCC[C@H]1C(=S)N1CCCN(C)CC1`: the Potency entry was “inactive”.
Consider `CCOCc1nc2c(N)nc3ccccc3c2n1CC(C)(C)O`, for which the Potency result is “inactive”.
As for `CC1=CC(=O)C2(OC3OC(C)C(O)C(OC(=O)/C=C/c4ccccc4)C3O)C=COC(OC3OC(CO)C(O)C(O)C3O)C12` (configuration not stated), the Potency entry is “inactive”.
For the compound `Nc1ccc(-c2cccc3c(=O)cc(N4CCOCC4)oc23)cc1`, the Potency was 6510 nM (active).
Same read-out and setting: in the case of `O=C(c1ccc(/C=C/c2n[nH]c3ccccc23)cc1)N1CCNCC1` it was 6510 nM (active); in that of `O=S(=O)(c1ccc(S(=O)(=O)n2cnc3ccccc32)cc1)N1CCCCCC1`, “inactive”; in that of `CCC(C)C(=O)OC1CC(C)C=C2C=CC(C)C(CCC(O)CC(O)CC(=O)O)C21` (configuration not stated), “inactive”.
On the same count and under the same terms, in the case of `Cc1ccc(-c2ccc3ncc4c(c3n2)n(C2CCN(C(=O)[C@H](C)O)CC2)c(=O)n4C)cn1` it was 164 nM (active); in that of `CC(Cc1cc2c(c(C(N)=O)c1)N(CCCO)CC2)NCCOc1ccccc1OCC(F)(F)F` (configuration not stated), “inactive”; in that of `CC(=O)O[C@H]1C[C@@](O)(C(C)C)C2[C@@H](OC(=O)c3ccc(O)cc3)C[C@@]3(C)O[C@H]3C[C@]21C` (some centres not stated), “inactive”.
Consider `C=C1CCC2C(C)(COC(C)=O)CCCC2(C)C1CCC(C)CC(=O)O` (configuration not stated), for which the Potency result was “inactive”.
Consider `O=C(OCC1=CC(O)C2C=CO[C@@H](O[C@@H]3O[C@H](CO)[C@@H](O)[C@H](O)[C@H]3O)C12)c1ccccc1` (some centres not stated), for which the Potency result is “inactive”.
On the same count and under the same terms, in the case of `C=C1CCC2C(C(C)(C)O)CCC2(C)CC(O)C(=C)CCC1O` (configuration not stated) it was “inactive”.
For `CC1(C)CCCC2(C)C1CC=C1C(=O)OC(O)C12O` (configuration not stated), the Potency result is “inactive”.
For `COC(=O)C1(C)c2[nH]c3ccccc3c2CCN1C(=O)CCl` (configuration not stated), the Potency is 10300 nM (active).
Turning to `C/C=C1\[C@H](O[C@@H]2O[C@H](CO)[C@@H](O)[C@H](O)[C@H]2O)OC=C(C(=O)OC)[C@H]1CC(=O)O`, the Potency result was “inactive”.
Turning to `C=C[C@@](C)(O)CC/C=C(\C)C(=O)O[C@@H]1[C@@H]2O[C@]2(C)[C@H]2[C@H](O[C@@H]3O[C@H](CO)[C@@H](O)[C@H](O)[C@H]3O)OC=C[C@@]12O`, the Potency entry is “inactive”.
On to `Cc1csc(NC(=O)c2ccc(COc3cccc(Cl)c3)o2)n1`, for which the Potency entry was “inactive”.
In the case of `COc1cc(OC)c(/C=C/S(=O)(=O)Cc2ccc(OC)c(NCC(=O)O)c2)c(OC)c1`, the Potency is 461 nM (active).
For the compound `CC(C)(C)CCN1C[C@@H]2C(CNC(=O)c3cc(Cl)cc(Cl)c3)[C@@H]2C1` (some centres not stated), the Potency entry is “inactive”.
For `CC1CC(C(O)C(C)(C)O)OC2CC3(C)C4(C)CCC5C(C)(C)C(=O)CCC5(C)C4CCC3(O)C12O` (configuration not stated), the Potency result is “inactive”.
Consider `COC(=O)[C@@]1(c2ccc(C)cc2)C[C@H]1CN1CCC(O)(c2ccccc2)CC1`, for which the Potency entry is “inactive”.
For the compound `COc1cc2ncnc(N3CCC(Oc4cnc5ccccc5n4)C3)c2cc1OC` (configuration not stated), the Potency was 461 nM (active).
For the compound `CC(C)C(C#N)O[C@@H]1O[C@H](CO[C@@H]2O[C@@H](C)[C@H](O)[C@@H](O)[C@H]2O)[C@@H](O)[C@H](O)[C@H]1O` (some centres not stated), the Potency result was “inactive”.
`CC(C)(C)NC(=O)[C@@H](c1cccnc1)N(C(=O)c1ccco1)c1ccc(C(C)(C)C)cc1`: the Potency result is “inactive”.
As for `CC1(C)CC[C@]2(C(=O)O[C@@H]3O[C@H](CO)[C@@H](O)[C@H](O)[C@H]3O)CC[C@]3(C)C(=CCC4[C@@]5(C)CC[C@H](O[C@@H]6O[C@H](C(=O)O)[C@@H](O)[C@H](O[C@@H]7O[C@H](CO)[C@H](O)[C@H](O)[C@H]7O)[C@H]6O)C(C)(C)C5CC[C@]43C)C2C1` (some centres not stated), the outcome is “inactive [at 9.29 µM]”.
With `C=C1C[C@]23C[C@H]1[C@@H](O)C[C@H]2[C@@]12C=C[C@H](O)[C@@](C)(C(=O)O1)[C@H]2[C@@H]3C(=O)O`, the Potency entry is “inactive”.
With `Cc1ccc(C)c(OCCn2cc(C(=O)O)c3ccccc32)c1`, the Potency entry is “inactive”.
`CC[C@]12C=CCN3CC[C@@]4(c5cc([C@@]6(C(=O)OC)C[C@H]7C[C@@H](C(C)(F)F)CN(Cc8c6[nH]c6ccccc86)C7)c(OC)cc5N(C)[C@H]4[C@@](O)(C(=O)OC)[C@@H]1OC(C)=O)[C@@H]32`: the Potency is 5440 nM (active).
`CNS(=O)(=O)c1ccccc1Nc1nc(Nc2ccc(N3CCN(C)CC3)cc2OC)ncc1Cl`: the Potency is 651 nM (active).
For `CC(=O)O[C@@](C)(C(=O)/C=C/C(C)(C)O)[C@H]1[C@H](O)C[C@@]2(C)[C@@H]3CC=C4[C@@H](C=C(O)C(=O)C4(C)C)[C@]3(C)C(=O)C[C@]12C`, the Potency was 796 nM (active).
Take `C[C@@H]1C[C@@H]([C@@H](O)C(C)(C)O)O[C@H]2C[C@@]3(C)C(=C12)C[C@H](O)[C@H]1[C@@]2(C)CCC(=O)C(C)(C)C2CC[C@@]13C` (some centres not stated): the Potency entry was “inactive”.
Consider `C=CC1C(OC2OC(CO)C(O)C(O)C2O)OC=C(C(=O)OC)C1CC1CC(=O)CC(CCc2ccc(O)cc2)O1` (configuration not stated), for which the Potency result was “inactive”.
On the same count and under the same terms, in the case of `COC(=O)N[C@@H](C)CNc1nccc(-c2cn(C(C)C)nc2-c2cc(Cl)cc(NS(C)(=O)=O)c2F)n1` it was “inactive”; in that of `C=C[C@H]1[C@H](O[C@@H]2O[C@H](CO)[C@@H](O)[C@H](O)[C@H]2O)OC=C(C(=O)OC)[C@H]1CCOC(=O)c1cc(O)c(O)c(O)c1`, “inactive”; in that of `CC1(C)CCCC2(C)C=C(C(=O)O)C(O)CC12` (configuration not stated), “inactive”.
Consider `O=C(/C=C/c1cccc(S(=O)(=O)Nc2ccccc2)c1)NO`, for which the Potency is 2820 nM (active).
Turning to `COc1cc(-c2ncn(/C=C\C(=O)OC(C)C)n2)cc(C(F)(F)F)c1`, the Potency is 259 nM (active).
